{"source": "PubChem BioAssay (NCATS)", "note": "Records with an inconclusive call do not appear. Calls of active or inactive are those of the source. The call rests on the fitted dose curve; in most records, active means well fitted curve in the direction sought with a large enough effect; inconclusive means small, poorly fitted or top-dose-only effect, or another doubt; inactive means no such curve, though single readings can be large; an effect the other way counts as inactive or inconclusive."}
{"molecular_target": "Cytochrome P450 3A4 (Homo sapiens) (UniProt P08684)", "sequence (P08684 whole entry, looked up)": "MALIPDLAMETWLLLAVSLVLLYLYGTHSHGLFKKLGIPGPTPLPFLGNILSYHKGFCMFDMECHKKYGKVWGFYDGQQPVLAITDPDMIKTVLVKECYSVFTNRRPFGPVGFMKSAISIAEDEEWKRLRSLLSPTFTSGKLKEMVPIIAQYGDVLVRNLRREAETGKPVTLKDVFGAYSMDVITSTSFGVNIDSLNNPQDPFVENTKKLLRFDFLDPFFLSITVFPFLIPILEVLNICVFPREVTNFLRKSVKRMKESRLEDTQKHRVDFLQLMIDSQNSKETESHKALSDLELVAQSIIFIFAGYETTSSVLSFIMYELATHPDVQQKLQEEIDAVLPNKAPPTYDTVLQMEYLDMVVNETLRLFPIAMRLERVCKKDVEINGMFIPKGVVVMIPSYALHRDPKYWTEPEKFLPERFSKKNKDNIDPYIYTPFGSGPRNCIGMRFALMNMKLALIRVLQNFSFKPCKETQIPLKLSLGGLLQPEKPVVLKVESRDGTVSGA", "test": "qHTS Assay for Inhibitors and Substrates of Cytochrome P450 3A4 (AID 884); further: potency means the concentration at half of the fitted maximal effect; nearly all actives have a fitted effect of over 50% in size", "conditions": "recombinant CYP3A4, Luciferin-PPXE luminescence; series mostly up to 57.1 µM; activity change, negative = inhibition: at the top concentration", "procedure,_shortened": "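Luminescent readout of luciferin produced by CYP3A4 (20 nM) dealkylation of Luciferin-PPXE, 25 uM (its KM). NADPH-driven reaction ran 60 min at RT after 10 min compound preincubation; data scaled to 57 uM ketoconazole as 100% inhibition.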"}
{"smiles": "COc1ccc2c(=O)c(OC)c(-c3ccccc3)oc2c1", "Potency": "10 µM (active)"}
{"smiles": "COc1cc2c(cc1OC)C1C(=O)c3ccc4c(c3OC1CO2)C=CC(C)(C)O4", "note": "(centres undefined)", "Potency": "31.6 µM (active)"}
{"smiles": "COC(=O)[C@@]1(C)CCC[C@@]2(C)c3ccc(O)c(C(C)C)c3CCC21", "note": "(some centres undefined)", "Potency": "31.6 µM (active)"}
{"molecular_target": "Cytochrome P450 3A4 (Homo sapiens) (UniProt P08684)", "test": "qHTS Assay for Activators of Cytochrome P450 3A4 (AID 885); further: nearly all actives have a fitted effect of over 65% in size", "conditions": "recombinant CYP3A4, Luciferin-PPXE luminescence, 60 min; series mostly up to 57.1 µM; activity change, positive = activation: at the top concentration", "procedure,_shortened": "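Human CYP3A4 dealkylates Luciferin-PPXE to luciferin, which luciferase detection converts to light. Substrate was at its KM (25uM), buffer 200mM KPO4, reaction 60 min at RT.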"}
{"smiles": "COc1ccc2c(=O)c(OC)c(-c3ccccc3)oc2c1", "activity change, positive = activation": "-82.8% (inactive)"}
{"smiles": "COc1cc2c(cc1OC)C1C(=O)c3ccc4c(c3OC1CO2)C=CC(C)(C)O4", "note": "(centres undefined)", "activity change, positive = activation": "-68.7% (inactive)"}
{"smiles": "COC(=O)[C@@]1(C)CCC[C@@]2(C)c3ccc(O)c(C(C)C)c3CCC21", "note": "(some centres undefined)", "activity change, positive = activation": "-67.6% (inactive)"}
{"system": "not listed separately", "test": "Confirmation and Secondary Assay for Modulators of Hemoglobin Beta Chain Splicing at IVS2 654 locus (AID 910);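 further: per-well total GFP intensity by laser scanning cytometry after 2-day treatment; % of control where 0% means no effect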", "conditions": "HeLa EGFP-654 splicing reporter, GFP fluorescence, 48 h; series mostly up to 46.1 µM; activation (splicing correction): at the top concentration", "procedure,_shortened": "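HeLa cells stably carrying EGFP interrupted by mutant beta-globin IVS2-654 intron (CMV-driven) were treated with compound for 2 days at 37C; corrected splicing was scored as total peak GFP intensity per well (488 nm excitation, 500-520 nm emission).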"}
{"smiles": "COc1ccc2c(=O)c(OC)c(-c3ccccc3)oc2c1", "activation (splicing correction)": "0.842% [at 38.3 µM] (inactive)"}
{"smiles": "COc1cc2c(cc1OC)C1C(=O)c3ccc4c(c3OC1CO2)C=CC(C)(C)O4", "note": "(centres undefined)", "activation (splicing correction)": "-7.03% (inactive)"}
{"smiles": "CC1(C)C(OC(=O)CCC(=O)O)CC[C@]2(C)C1CC[C@@]1(C)C2C(=O)C=C2[C@@H]3C[C@@](C)(C(=O)O)CC[C@]3(C)CCC21C", "note": "(some centres undefined)", "activation (splicing correction)": "0.729% (inactive)"}
{"smiles": "COC(=O)[C@@]1(C)CCC[C@@]2(C)c3ccc(O)c(C(C)C)c3CCC21", "note": "(some centres undefined)", "activation (splicing correction)": "-9.1% (inactive)"}
{"system": "not listed separately", "test": "Confirmation and Secondary Assay for Modulators of Hemoglobin Beta Chain Splicing at IVS2 705 locus (AID 930);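 further: HeLa cells stably expressing the EGFP-705 splicing reporter; % of control where 0% means no effect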", "conditions": "HeLa EGFP-705 splicing reporter, GFP fluorescence, 48 h; series mostly up to 46.1 µM; activation: at the top concentration", "procedure,_shortened": "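Restored EGFP fluorescence after 2-day compound exposure reports splicing correction in IVS2-705 EGFP reporter HeLa cells; positive control was 500 nM splice-blocking PNA oligo. Signal measured as well total peak GFP intensity (488 nm excitation).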"}
{"smiles": "COc1ccc2c(=O)c(OC)c(-c3ccccc3)oc2c1", "activation": "1.68% [at 38.3 µM] (inactive)"}
{"smiles": "COc1cc2c(cc1OC)C1C(=O)c3ccc4c(c3OC1CO2)C=CC(C)(C)O4", "note": "(centres undefined)", "activation": "-0.371% (inactive)"}
{"smiles": "CC1(C)C(OC(=O)CCC(=O)O)CC[C@]2(C)C1CC[C@@]1(C)C2C(=O)C=C2[C@@H]3C[C@@](C)(C(=O)O)CC[C@]3(C)CCC21C", "note": "(some centres undefined)", "activation": "2.69% (inactive)"}
{"smiles": "COC(=O)[C@@]1(C)CCC[C@@]2(C)c3ccc(O)c(C(C)C)c3CCC21", "note": "(some centres undefined)", "activation": "1.55% (inactive)"}
{"molecular_target": "Rap guanine nucleotide exchange factor 3 (Homo sapiens) (UniProt O95398)", "sequence (O95398 whole entry, looked up)": "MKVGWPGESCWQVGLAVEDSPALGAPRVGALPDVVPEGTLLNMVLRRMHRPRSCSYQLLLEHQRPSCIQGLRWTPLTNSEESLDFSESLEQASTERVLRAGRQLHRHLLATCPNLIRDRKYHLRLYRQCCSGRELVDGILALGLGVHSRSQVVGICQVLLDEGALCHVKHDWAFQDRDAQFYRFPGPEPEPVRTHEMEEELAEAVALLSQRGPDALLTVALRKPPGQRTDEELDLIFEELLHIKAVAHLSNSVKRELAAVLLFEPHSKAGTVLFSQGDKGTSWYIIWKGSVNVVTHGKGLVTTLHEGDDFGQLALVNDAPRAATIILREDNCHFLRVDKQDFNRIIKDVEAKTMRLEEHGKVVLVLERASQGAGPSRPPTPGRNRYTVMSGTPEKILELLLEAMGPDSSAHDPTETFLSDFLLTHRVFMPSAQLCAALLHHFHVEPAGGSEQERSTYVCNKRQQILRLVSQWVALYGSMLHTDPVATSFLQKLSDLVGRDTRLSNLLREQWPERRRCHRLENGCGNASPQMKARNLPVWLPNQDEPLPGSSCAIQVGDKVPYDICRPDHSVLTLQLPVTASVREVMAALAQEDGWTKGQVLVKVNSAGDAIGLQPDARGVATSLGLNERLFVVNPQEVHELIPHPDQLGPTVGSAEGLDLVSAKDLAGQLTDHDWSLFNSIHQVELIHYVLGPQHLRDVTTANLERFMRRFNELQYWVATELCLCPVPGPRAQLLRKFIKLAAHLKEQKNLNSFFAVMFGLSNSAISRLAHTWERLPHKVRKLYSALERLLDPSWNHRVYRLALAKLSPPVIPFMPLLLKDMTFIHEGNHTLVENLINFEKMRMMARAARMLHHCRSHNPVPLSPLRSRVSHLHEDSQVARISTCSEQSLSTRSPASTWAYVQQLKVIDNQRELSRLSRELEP", "test": "Confirmatory qHTS for antagonist of cAMP-regulated guanine nucleotide exchange factor 3 (EPAC1) (AID 1645880); further: nearly all actives have a fitted effect of over 55% in size; further: potency means the concentration at half of the fitted maximal effect;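 on activity, negative = inhibition: plate controls were DMSO only for no effect and full effect of the ATA control for full effect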", "conditions": "EPAC1 Rap1B-BODIPY-GDP exchange, fluorescence; activity, negative = inhibition: at 115 µM (top of the series)", "procedure,_shortened": "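Released BODIPY-GDP fluoresces less than Rap1-bound BODIPY-GDP; the signal is followed at 480/540 nm at 5-min intervals over 30 min, after 5 min at room temperature. Reactions contain 100 nM EPAC1, 250 nM RAP1B-BODIPY-GDP and 50 uM GDP; results are normalized to ATA and DMSO.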"}
{"smiles": "CCOC(=O)c1c(NC(=O)CSc2nc3ccc(C)cc3[nH]2)sc2c1CC(C)(C)NC2(C)C", "activity, negative = inhibition": "-31.9% (inactive)"}
{"smiles": "Cc1cc(Nc2ccccc2)c2c([N+](=O)[O-])ccc(C)c2n1", "activity, negative = inhibition": "-10.3% (inactive)"}
{"smiles": "Cc1cc(C)nc(SCC(=O)c2ccc(F)c(C)c2)n1", "activity, negative = inhibition": "-22.3% (inactive)"}
{"smiles": "COC(=O)C1=CN(Cc2cccs2)C=C(C(=O)OC)C1c1cccc(O)c1", "activity, negative = inhibition": "-18.8% (inactive)"}
{"smiles": "CCCCn1nnnc1C(c1ccccc1)N1CCN(c2ccc(F)cc2)CC1", "note": "(centres undefined)", "activity, negative = inhibition": "-23.4% (inactive)"}
{"smiles": "Cc1ccc(S(=O)(=O)Nc2ccccc2C(=O)Nc2nc(-c3ccc(F)cc3)cs2)cc1", "Potency": "42.6 µM (active)"}
{"smiles": "Cc1cc(NC(=O)COC(=O)C(C)Oc2ccc(Cl)cc2Cl)no1", "note": "(centres undefined)", "activity, negative = inhibition": "-21.5% (inactive)"}
{"smiles": "Cc1ccc(CC#N)c(-c2c(CC#N)ccc(C)c2C)c1C", "activity, negative = inhibition": "-24.3% (inactive)"}
{"smiles": "CCC(=O)NC(c1cccs1)c1cc([N+](=O)[O-])c2cccnc2c1O", "note": "(centres undefined)", "Potency": "42.6 µM (active)"}
{"smiles": "COC(=O)c1c(-c2ccc(OC)cc2)sc2ccc(OC)cc12", "activity, negative = inhibition": "-19.2% (inactive)"}
{"smiles": "CC1=CC(C)(C)N(C(=O)c2ccc(F)cc2)c2cc3c(cc21)OCO3", "activity, negative = inhibition": "-26.3% (inactive)"}
{"smiles": "COc1ccc(OC)c(C(=O)c2ccc(Cl)cc2)c1", "activity, negative = inhibition": "-18.5% (inactive)"}
{"smiles": "Cc1ccc2oc(C(=O)N3CCCCCC3)c(C)c2c1", "activity, negative = inhibition": "-19.6% (inactive)"}
{"smiles": "CCCCN(C(=O)c1ccc2c(c1)OCO2)c1ccccc1", "activity, negative = inhibition": "-25.5% (inactive)"}
{"smiles": "CCOC(=O)C1Nc2c(F)cc(C)cc2C2c3ccccc3CC12", "note": "(centres undefined)", "activity, negative = inhibition": "-18.9% (inactive)"}
{"smiles": "O=C1/C(=C\\c2cc([N+](=O)[O-])ccc2O)SC(=S)N1Cc1ccc(Cl)cc1", "Potency": "75.7 µM (active)"}
{"smiles": "O=[N+]([O-])c1ccccc1O[C@@H]1O[C@H](CO)[C@H](O)[C@H](O)[C@H]1O", "activity, negative = inhibition": "-15.1% (inactive)"}
{"smiles": "COc1ccc2c(=O)c(OC)c(-c3ccccc3)oc2c1", "activity, negative = inhibition": "-18.7% (inactive)"}
{"smiles": "Cc1nc2sc(C(c3cccs3)N3CCN(C(=O)c4ccco4)CC3)c(O)n2n1", "note": "(centres undefined)", "activity, negative = inhibition": "-7.4% (inactive)"}
{"smiles": "COc1cc(/C=C2\\C(=N)N3N=C(S(C)(=O)=O)SC3=NC2=O)cc(OC)c1OCCOc1ccccc1C", "Potency": "67.5 µM (active)"}
{"smiles": "Cc1oc2cc([N+](=O)[O-])c(O)c([N+](=O)[O-])c2c1C(=O)c1ccc(Br)cc1", "Potency": "75.7 µM (active)"}
{"smiles": "Cc1c(Cl)cccc1NC(=O)Nc1cccnc1", "activity, negative = inhibition": "-23.1% (inactive)"}
{"smiles": "COc1cc2c(cc1OC)C1C(=O)c3ccc4c(c3OC1CO2)C=CC(C)(C)O4", "note": "(centres undefined)", "activity, negative = inhibition": "-6.5% (inactive)"}
{"smiles": "O=C1/C(=C\\c2ccc(Br)cc2)SC(=S)N1NS(=O)(=O)c1ccccc1", "Potency": "11.2 µM (active)"}
{"smiles": "COc1ccc(NC(=O)COC(=O)c2ccc(S(=O)(=O)N(C)c3ccccc3OC)cc2)cc1OC", "activity, negative = inhibition": "-20% (inactive)"}
{"smiles": "N#Cc1c(C(F)(F)F)cc(-c2ccccc2)nc1SCc1nc(N)nc(N2CCOCC2)n1", "activity, negative = inhibition": "-4.93% (inactive)"}
{"smiles": "Cc1ccc(-c2noc(CSc3nnnn3C3CCCCC3)n2)cc1", "activity, negative = inhibition": "-24.6% (inactive)"}
{"smiles": "COc1ccc(NC(=O)c2cc(-c3ccco3)nc3ccccc23)cc1S(=O)(=O)N1CCOCC1", "Potency": "9.53 µM (active)"}
{"smiles": "CCSc1nc(C)cc(C)c1S(=O)(=O)c1ccccc1C", "activity, negative = inhibition": "-19.5% (inactive)"}
{"smiles": "COc1ccc(C(C#N)N2CCC(c3ccccc3)=N2)cc1OC", "note": "(centres undefined)", "activity, negative = inhibition": "-11.7% (inactive)"}
{"smiles": "O=C(COc1ccccc1Cl)Nc1ccc(C(=O)c2ccc(C(=O)O)cc2)cc1", "activity, negative = inhibition": "-24.8% (inactive)"}
{"smiles": "CCn1c(O)c(/C=N/NC(=O)c2ccncc2)c(=O)n(CC)c1=S", "activity, negative = inhibition": "25% (inactive)"}
{"smiles": "COc1ccc(-c2csc(NC(=O)c3ccccc3NS(=O)(=O)c3ccc(F)c(F)c3)n2)cc1", "Potency": "22.4 µM (active)"}
{"smiles": "CC1(C)C(OC(=O)CCC(=O)O)CC[C@]2(C)C1CC[C@@]1(C)C2C(=O)C=C2[C@@H]3C[C@@](C)(C(=O)O)CC[C@]3(C)CCC21C", "note": "(some centres undefined)", "activity, negative = inhibition": "-10.6% (inactive)"}
{"smiles": "COC(=O)[C@@]1(C)CCC[C@@]2(C)c3ccc(O)c(C(C)C)c3CCC21", "note": "(some centres undefined)", "activity, negative = inhibition": "-15.1% (inactive)"}
{"smiles": "O=C(Nc1sc2c(c1C(=O)O)CCC2)c1ccccc1F", "activity, negative = inhibition": "-23.4% (inactive)"}
{"smiles": "O=C(O)c1ccc(/C=N/Nc2cccc(C(F)(F)F)c2)cc1", "activity, negative = inhibition": "0.75% (inactive)"}
{"smiles": "NC1=C(Cl)C(=O)c2ccc(S(N)(=O)=O)cc2C1=O", "Potency": "75.7 µM (active)"}
{"smiles": "Cc1ccc2oc(=O)c(/C=C(\\O)c3ccco3)nc2c1", "activity, negative = inhibition": "42.7% (inactive)"}
{"smiles": "CCN(CC)c1ccc2cc(-c3nnc(-c4cccc(Cl)c4)o3)c(=O)oc2c1", "activity, negative = inhibition": "37.2% (inactive)"}
